This excerpt belongs to a sample that is enriched for hits.
BLM inh – inhibitors of human Bloom syndrome helicase BLM; P54132; recombinant BLM DNA unwinding, fluorescence dequenching; Potency, µM (top dose mostly 56.1 µM), without a hit: top-dose activity change, negative = inhibition, usual class: inhibitors; 350,000 compounds, 0.2% hits;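 also: plate controls were vehicle for no effect and no enzyme for full effect; nearly all actives have a fitted effect of over 35% in size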
L3MBTL1 block – inhibitors of human L3MBTL1 | AlphaScreen L3MBTL1–H3K9me1 peptide binding | 230,000 compounds, 0.66% hits | Potency, µM (doses to about 57.1 µM), for inactives: at the top dose activity, negative = inhibition, hits mostly inhibitors; also: nearly all actives have a fitted effect of over 60% in size
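AlphaScreen assay: L3MBTL1 (50 nM final) was preincubated 30 min at room temperature with biotinylated H3(1-15)K9me1 peptide (75 nM final), then 30 min with library compounds; streptavidin donor and nickel chelate acceptor beads (10 ug/mL final) added, 30 min dark.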
JMJD2E inh – blocks human JMJD2E demethylase activity | B2RXH2 | JMJD2E catalytic domain, FDH-coupled NADH fluorescence (FDH is formaldehyde dehydrogenase) | Potency, µM (top dose mostly 57.1 µM), without a hit: at the highest dose activity change, negative = inhibition, most hits filed as inhibitors | 230,000 compounds, 1.6% hits | AID 2147; active = well fitted inhibition curve with a large enough effect, not every such curve was filed as active; inconclusive = small, poorly fitted or top-dose-only effect, or another doubt; inactive = no such curve, though single readings can be large or run the other way;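 also: 0% = wells with enzyme and -100% = buffer wells without enzyme; nearly all actives have a fitted effect of over 50% in size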
APE1 inh – inhibitors of human APE1 endonuclease | P27695 | recombinant APE1, TAMRA/BHQ-2 abasic DNA cleavage fluorescence | Potency, µM (doses to about 65.8 µM), for the others: at the highest dose activity change, negative = inhibition, most hits filed as inhibitors | 350,000 compounds, 0.35% hits | AID 2517;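 also: plate controls were vehicle for no effect and reference inhibitor for full effect; nearly all actives have a fitted effect of over 55% in size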
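Measures dequenching upon AP-site incision of a 5'-TAMRA/3'-BHQ-2 THF-containing duplex, 50 nM; human APE1 0.75 nM after 15 min room-temperature exposure to compound; kinetic three-point read at one-minute spacing.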
RECQ1 helicase – inhibitors of human RECQ1 DNA helicase; AID 2549; 240,000 compounds, 0.54% hits; P46063; RECQ1 DNA unwinding, red fluorescence kinetic read; Potency, µM (doses to about 57.3 µM), inactives show at the highest dose activity, negative = inhibition, usual class: inhibitors;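 also: plate controls were vehicle for no effect and no enzyme for full effect; nearly all actives have a fitted effect of over 30% in size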
Target sequence (P46063 whole entry, looked up): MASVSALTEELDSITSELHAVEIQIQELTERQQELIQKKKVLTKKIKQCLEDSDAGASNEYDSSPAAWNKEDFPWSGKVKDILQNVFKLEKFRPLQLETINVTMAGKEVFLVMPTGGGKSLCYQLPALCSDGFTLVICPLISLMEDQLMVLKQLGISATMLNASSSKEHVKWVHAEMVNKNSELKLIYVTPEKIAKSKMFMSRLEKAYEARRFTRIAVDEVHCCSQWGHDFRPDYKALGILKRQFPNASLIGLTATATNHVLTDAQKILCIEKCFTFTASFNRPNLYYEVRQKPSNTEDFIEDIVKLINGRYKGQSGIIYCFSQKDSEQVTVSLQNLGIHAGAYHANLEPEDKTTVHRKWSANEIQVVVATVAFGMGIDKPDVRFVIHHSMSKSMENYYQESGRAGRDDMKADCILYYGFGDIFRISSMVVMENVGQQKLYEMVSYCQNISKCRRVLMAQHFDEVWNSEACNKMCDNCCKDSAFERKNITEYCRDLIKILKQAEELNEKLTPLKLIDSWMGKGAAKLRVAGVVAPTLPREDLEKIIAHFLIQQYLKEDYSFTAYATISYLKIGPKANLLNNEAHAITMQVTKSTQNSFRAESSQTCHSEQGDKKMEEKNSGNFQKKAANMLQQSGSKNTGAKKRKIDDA
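50 nM RECQ1T1 preincubated 15 min with compound in Tris pH 8.0 buffer with MgCl2, DTT, Tween-20 and 2.5 ug/ml poly(dI-dC); started with 200 nM TAMRA/BHQ-2 forked duplex and 2 mM ATP. Unwinding read as fluorescence (525/598 nm), two reads 2 h apart.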
* marks the source's active call; other numbers are inactive results; [ ] = another dose, or the depositor's remark. Unless noted, calls follow the shape of the dose curve; as a rule, active = well fitted curve in the direction sought with a large enough effect; inconclusive = small, poorly fitted or top-dose-only effect, or another doubt; inactive = no such curve, though single readings can be large; an effect the other way counts as inactive or inconclusive. Unless noted, % is scaled to controls: 0 for no effect and ±100 for the full control effect; potency is read from the fitted curve at half-maximal effect.

`Cc1[nH]c2ccccc2c1/C=N/Nc1nncn1N` gave BLM inh -1.5%, L3MBTL1 block -26.4%, JMJD2E inh inconclusive, APE1 inh -1.8% and RECQ1 helicase 14.8%.
CCOC(=O)CN1C(=O)S/C(=C/c2ccc(N3CCCCC3)o2)C1=O was read as BLM inh -3.6%, L3MBTL1 block 3.6%, JMJD2E inh -1.1%, APE1 inh 14.7% and RECQ1 helicase inactive.
Screening CCn1ccnc1CN1CCc2c([nH]c3ccccc23)C1C1CCCCC1 (centres undefined) returned BLM inh -10.3%, L3MBTL1 block -18.0%, JMJD2E inh 28.2µM*, APE1 inh -1.3% and RECQ1 helicase -5.6%.
`N#Cc1c(N)nc(SCC(=O)C23CC4CC(CC(C4)C2)C3)c(C#N)c1-c1ccc(Cl)cc1` gave BLM inh -7.1%, JMJD2E inh 3.55µM*, APE1 inh 1.8% and RECQ1 helicase inactive.
`COc1ccc(C(=O)NC(=S)N2CCCCC2)cc1[N+](=O)[O-]` gave BLM inh 0.7%, L3MBTL1 block 10.3%, JMJD2E inh -0.8%, APE1 inh 4.7% and RECQ1 helicase -5.4%.
[O-]/C(=C(\C(=S)Nc1cccc2ccccc12)[n+]1cccc(CO)c1)c1ccc(Cl)s1 was read as BLM inh -6.3%, JMJD2E inh 12.6µM*, APE1 inh -7.2% and RECQ1 helicase inactive.
CCOC(=O)c1c(NC(=O)CNC2CCCCC2)sc(C)c1C was read as BLM inh -5.7%, L3MBTL1 block 52.7%, JMJD2E inh -7.1%, APE1 inh inconclusive and RECQ1 helicase inactive.
For O=C1Nc2ccccc2C1=Nc1cccc([N+](=O)[O-])c1 the results were BLM inh -1.7% and APE1 inh -11.2%.
`CC1(C)Cc2c(C#N)c(OCC(=O)c3ccccc3)nc(-c3ccoc3)c2CO1` gave BLM inh -5.9%, L3MBTL1 block -7.4%, JMJD2E inh 2.8%, APE1 inh 11.3% and RECQ1 helicase -13.7%.
Screening COc1ccccc1N1C(=N)S/C(=C\c2ccc(-c3ccccc3C(=O)O)o2)C1=O returned BLM inh 1.6%, L3MBTL1 block inconclusive, JMJD2E inh -2.1%, APE1 inh 28.2µM* and RECQ1 helicase inconclusive.
`O=C(CSc1nc2ccsc2c(=O)n1CC1CCC(C(=O)O)CC1)c1ccc(F)cc1` (centres undefined) gave BLM inh -7.4%, JMJD2E inh -12.4%, APE1 inh -4.2% and RECQ1 helicase -5.1%.
CC1OC(OCC2OC(Oc3c(-c4ccc(O)c(O)c4)oc4cc(O)cc(O)c4c3=O)C(O)C(O)C2O)C(O)C(O)C1O (centres undefined) was read as BLM inh 0.2%, JMJD2E inh 11.2µM*, APE1 inh inconclusive and RECQ1 helicase inactive.
Screening c1ccc2c(c1)nnn2CNc1nccs1 returned BLM inh 1.0%, L3MBTL1 block -4.3%, JMJD2E inh 13.0%, APE1 inh 2.9% and RECQ1 helicase -7.0%.
CC(NC1CCCCC1)C(=O)NN=C(c1ccccc1)c1ccccc1 (centres undefined) was read as BLM inh -3.2%, L3MBTL1 block -5.6%, JMJD2E inh 17.2%, APE1 inh -3.9% and RECQ1 helicase 28.2µM*.
Screening O=C(Cc1cccs1)OCC(=O)c1ccco1 returned BLM inh -0.1%, L3MBTL1 block inconclusive, JMJD2E inh -14.7%, APE1 inh 28.2µM* and RECQ1 helicase -21.4%.
Screening COc1cc(/C=N/NC(=O)COc2c(C)cc([N+](=O)[O-])cc2C)ccc1OC(=O)c1ccccc1 returned BLM inh -4.9%, L3MBTL1 block -10.1%, JMJD2E inh -4.5%, APE1 inh 8.3% and RECQ1 helicase 28.2µM*.
For Fc1ccc(N2CCN(c3nc(CN4CCOCC4)nc4scc(-c5ccccc5)c34)CC2)cc1 the results were BLM inh -11.1%, L3MBTL1 block 15.8µM*, JMJD2E inh -9.1%, APE1 inh -8.4% and RECQ1 helicase -9.8%.
For COc1cc(S(=O)(=O)NCc2ccccc2Cl)ccc1-n1cnnn1 the results were BLM inh -2.1% and APE1 inh 53.8%[12.4 µM].

Source: PubChem
